# Test results: PubChem BioAssay AID651784 (National Center for Advancing Translational Sciences (NCATS), 2012)
# Results filed as inconclusive are left out. Calls of active or inactive are those of the source. Calls come from the whole dose curve; as a rule, active = well fitted inhibition curve with a large enough effect; inconclusive = small, poorly fitted or top-dose-only effect; inactive = no such curve, though single readings can be large or run the other way.
# Experiment: Acumen qHTS Assay for Inhibitors of the mTORC1 Signaling Pathway in MEF (Tsc2-/-, p53-/-) Cells: Hit Validation;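 note: phospho-rpS6 Ser235/236 immunofluorescence normalized to propidium iodide cell count; nearly all actives have a fitted effect of over 65% in size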;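 for activity change, negative = inhibition: cells exposed to compound for 24 hours; plate controls were DMSO for no effect and 7.5 nM rapamycin control for full effect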
# Settings: Acumen imaging; activity change, negative = inhibition: at 37.3 µM (top of the series)
# Potency is the fitted concentration of half-maximal effect.
SMILES,Potency,"activity change, negative = inhibition [%]"
Cc1cc(-c2ccc(S(=O)(=O)Nc3cccc(C)c3C)s2)on1,4.14 µM (active),–
COc1cc(Cl)c(C)cc1Nc1c2c(nc3ccccc13)CCC2,0.927 µM (active),–
Cc1cccc(NS(=O)(=O)c2ccc3[nH]c4c(c3c2)CCCCCC4)c1,5.21 µM (active),–
Cc1ccc(NC(=O)c2nc(S(=O)(=O)Cc3cccc(C)c3)ncc2Cl)cc1,–,-108
CS(=O)c1ccc(-c2nc(-c3ccc(F)cc3)c(-c3ccncc3)[nH]2)cc1 (configuration not stated),–,-5.71
COc1ccc(-c2cc(C(F)(F)F)nc(S(C)(=O)=O)n2)cc1,–,-88.8
Cc1cccc(OCc2ccc(-c3nc(C#N)c(NCCN(C)C)o3)o2)c1,–,0.2
Cc1ccc2[nH]c(=O)c3cc(C(=O)NCCCN4CCC(C)CC4)sc3c2c1,13.1 µM (active),–
CCOC(=O)c1c(C)[nH]c(CCC(=O)NCCCN2CCN(c3cc(C)ccc3C)CC2)c1C,16.5 µM (active),–
COc1ccc(-n2ncc3c(NCCCOC(C)C)ncnc32)cc1,–,1.17
CCOc1ccc(NC(=O)N(Cc2c[nH]c3ccccc23)C2CCCCCC2)cc1,–,-15.9
CC(C(=O)NCc1cccc(Br)c1)n1ncn2cccc2c1=O (configuration not stated),–,1.66
CCN(CC)CCNC(=O)c1cc(-c2ccc(Br)s2)nc2ccccc12,11.7 µM (active),–
COc1ccc(S(=O)(=O)N(CCc2ccccc2)CC(=O)Nc2cccc(OC)c2)cc1,–,-19.2
Nc1nc(Nc2ccccc2F)sc1C(=O)c1ccc(Cl)cc1,–,-5.15
O=C(CCOc1ccccc1)N(Cc1cccnc1)c1nc2c(F)cccc2s1,11.7 µM (active),–
CCc1ccc(NC(=O)Cn2nc(C(F)(F)F)c3c2CCCC3)cc1,–,-28
CCN(CCCNC(=O)c1cc2c(=O)[nH]c3ccc(C)cc3c2s1)Cc1ccccc1,–,-139
COc1ccc(C(=O)c2sc(Nc3ccccc3)nc2N)cc1,–,-4.73

SMILES,Potency,"activity change, negative = inhibition [%]"
CCCCNC(=O)CSc1c2c(nc3ccc(Cl)cc13)CCCC2,–,-28.5
CCOc1ccc(NC(=O)CN2C(=O)C(c3ccc(Cl)cc3)=NC2(C)C)cc1,–,17.5
CCCCN(C)CCNC(=O)C1CCN(c2nc3ccc(CC)cc3s2)CC1,–,-90.7
CS(=O)(=O)CCNCc1ccc(-c2ccc3ncnc(Nc4ccc(OCc5cccc(F)c5)c(Cl)c4)c3c2)o1,–,5.21
Cc1ccc(NC(=O)CSc2nc(=O)cc(N)n2CCc2ccccc2)cc1,–,-30
CCc1nn(CC(=O)NCc2ccccc2Cl)c(=O)c2cccn12,–,3.65
Cc1cccc(N2CCN(C(=O)C3CCN(C(=O)c4cc5sccc5n4C)CC3)CC2C)c1 (configuration not stated),–,-39.1
CCOc1ccc(-c2nc(SCC(=O)c3ccccc3)n[nH]2)cc1,–,-131
CCOc1cc(C2CC(=O)Nc3cc4c(cc32)OCCO4)ccc1O (configuration not stated),–,3.9
O=C(NCC1CCN(Cc2cccc(Cl)c2)CC1)Nc1ccc(F)c(Cl)c1,9.27 µM (active),–
CCCCOCc1cc(CN2CCN(c3cccc(Cl)c3)CC2)c(O)c2ncccc12,2.61 µM (active),–
COc1cc(NC(=O)CSc2ccc(-c3ccccn3)nn2)cc(OC)c1,–,-6.23
O=C(COc1ccccc1-c1nc(-c2ccccc2)no1)Nc1cccc([N+](=O)[O-])c1,1.04 µM (active),–
Cc1ccccc1C(=O)N1CCN(CCc2ccccn2)CC1,–,-26.5
COc1cccc(-c2nc(S(=O)(=O)c3ccc(Cl)cc3)c(NCc3ccccc3)o2)c1,–,29.5
COc1ccc2nc(NC(=O)c3nc(S(=O)(=O)Cc4ccccc4)ncc3Cl)sc2c1,5.85 µM (active),–
Cc1cccc(Nc2nnc(-c3ccc(C)c(S(=O)(=O)N4CCN(C)CC4)c3)c3ccccc23)c1,–,-6.53
CCCCn1c(=N)n(CCOc2ccccc2OC)c2ccccc21,4.65 µM (active),–
